From article PMC5540273 (PLoS ONE, 2017) come the findings set out here.

Structures are written as SMILES.

Among the test systems are EPHA7; EPHA8; EPHB1; EPHB2; EPHB3; EPHB4; EPHB6; ERBB2; ERBB3; ERBB4.
Settings in all cases: concentration: 1 μM,replicates: in singlicate; n = 1
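Also: KINOMEscan kinase panel screen.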

As to `CN1CCN(CCNc2nc3cc(Oc4ccc(NC(=O)Nc5cc(C(F)(F)F)ccc5F)cc4)ccc3[nH]2)CC1.Cl.Cl` [GW768504], the “%Inh” value in the assay on EPHA7 is 0%; in the assay on EPHA8, 23%; with EPHB1, 17%; in the assay on EPHB2, 34%; with EPHB3, 14%; in the assay on EPHB4, 17%. The “%Inh” value in the assay on EPHB6 stood at 25%; with ERBB2 it was 0%; with ERBB3, 0%; in the assay with ERBB4, 0%.

Take `CC(C)S(=O)(=O)N1CCN(Cc2ccc3c(c2)nc(NC(=O)c2ccsc2)n3C[C@H](O)c2ccccc2)CC1` [GW635815]: the “%Inh” value with EPHA7 is 10%; in the assay on EPHA8, 19%; with EPHB1 it was 35%; in the assay on EPHB2, 16%; with EPHB3, 15%; with EPHB4, 14%. Further, the “%Inh” value with EPHB6, with ERBB2, in the assay on ERBB3 and in the assay with ERBB4 was 0% in each case.

For `CN(c1ccccc1CNc1nc(Nc2ccc3c(c2)CC(=O)N3)ncc1C(F)(F)F)S(C)(=O)=O`, the “%Inh” value was 61% in the assay on EPHA7; 0% in the assay with EPHA8; 11% in the assay with EPHB1; 4% in the assay with EPHB2; 0% in the assay with EPHB3; 0% with EPHB4. Besides, the “%Inh” value in the assay on EPHB6 came out at 38%; in the assay on ERBB2 it was 0%; in the assay with ERBB3, 0%; in the assay on ERBB4 it was 0%.

With `O=C(NCC1CC1)c1ccc(-c2cc(C(=O)NC3CC3)ccc2F)cc1` [GW810445], the “%Inh” value is 0% in the assay with EPHA7; 3% with EPHA8; 4% with EPHB1; 0% with EPHB2; 0% with EPHB3; 0% in the assay on EPHB4. Also, the “%Inh” value came out at 0% in the assay on EPHB6, 11% in the assay on ERBB2, 0% with ERBB3 and 33% in the assay on ERBB4.

Turning to `C[C@@H]1CNc2c(sc3ccc4nc(-c5ccc(O)cc5)ccc4c23)C(=O)N1`, the “%Inh” value in the assay with EPHA7 was 0%; in the assay with EPHA8, 0%; with EPHB1, 5%; with EPHB2 it was 12%; in the assay on EPHB3, 0%; with EPHB4, 0%. Besides, the “%Inh” value stood at 9% with EPHB6, 26% with ERBB2, 0% in the assay on ERBB3 and 6% in the assay with ERBB4.

Regarding `Cn1ccc2ncnc(Oc3ccc(NC(=O)Nc4cncc(C(F)(F)F)c4)c(Cl)c3)c21`, the “%Inh” value worked out at 74% in the assay on EPHA7; 95.4% in the assay on EPHA8; 45% in the assay on EPHB1; 82% in the assay on EPHB2; 37% in the assay with EPHB3; 35% with EPHB4. The “%Inh” value is listed as 66% with EPHB6, 24% in the assay on ERBB2, 0% in the assay on ERBB3 and 2% in the assay with ERBB4.

Consider `CCN1CCN(CCCC(=O)Nc2n[nH]c3nc(-c4ccc(O)cc4)c(Br)cc23)CC1` [SB-731579], for which the “%Inh” value in the assay with EPHA7 was determined as 0%; in the assay with EPHA8, 0%; with EPHB1 it was 0%; with EPHB2 it was 6%; in the assay on EPHB3, 0%; with EPHB4, 0%. Moreover, the “%Inh” value with EPHB6 is given as 0%; in the assay on ERBB2 it was 24%; in the assay on ERBB3 it was 66%; in the assay on ERBB4, 0%.

Take `Cc1ccn2nc(-c3ccc(F)cc3)c(-c3ccncc3)c2c1.Cl` [GW457859]: the “%Inh” value was 0% with EPHA7; 0% in the assay on EPHA8; 0% in the assay on EPHB1; 0% with EPHB2; 2% with EPHB3; 3% in the assay on EPHB4. The “%Inh” value in the assay on EPHB6 stood at 8%; in the assay on ERBB2, 64%; with ERBB3 it was 24%; in the assay with ERBB4, 32%.

`Cc1nnc(-c2ccc3occ(-c4ccc(S(C)=O)cc4)c3n2)o1` (centres unmarked): the “%Inh” value came out at 0% in the assay with EPHA7; 0% with EPHA8; 0% in the assay with EPHB1; 0% with EPHB2; 10% in the assay on EPHB3; 12% in the assay with EPHB4. In addition, the “%Inh” value amounted to 0% with EPHB6, 17% in the assay on ERBB2, 0% with ERBB3 and 0% in the assay with ERBB4.

Take `O=c1[nH]cc(-c2ccc(O)cc2)c2sc(-c3ccncc3)cc12` [GSK1033723]: the “%Inh” value in the assay with EPHA7 is recorded as 0%; with EPHA8, 2%; with EPHB1, 0%; in the assay on EPHB2 it was 26%; with EPHB3, 15%; in the assay on EPHB4, 13%. Also, the “%Inh” value stood at 0% in the assay with EPHB6, 28% in the assay on ERBB2, 0% in the assay with ERBB3 and 2% with ERBB4.

Turning to `CCCC(=O)Nc1n[nH]c2ncccc12` [SB-601436], the “%Inh” value in the assay on EPHA7 was 0%; in the assay with EPHA8, 0%; with EPHB1, 0%; in the assay with EPHB2, 0%; in the assay on EPHB3, 12%; in the assay on EPHB4, 16%. The “%Inh” value with EPHB6, with ERBB2, in the assay on ERBB3 and in the assay on ERBB4 was 0% in each case.

In the case of `Cl.c1ccc(Oc2ccc(Nc3ccnc4cc(-c5ccc(CN6CCNCC6)o5)ccc34)cc2)nc1` [GW567142], the “%Inh” value with EPHA7 is recorded as 0%; in the assay on EPHA8, 10%; in the assay with EPHB1, 0%; with EPHB2, 0%; in the assay on EPHB3, 0%; in the assay with EPHB4, 4%. Further, the “%Inh” value with EPHB6 is 96.2%; with ERBB2 it was 92%; with ERBB3, 97%; in the assay with ERBB4 it was 42%.

Consider `CNC(=O)c1ccccc1Nc1nc(Nc2cccc(CS(C)(=O)=O)c2)ncc1C.O=CO` [GSK1520489], for which the “%Inh” value with EPHA7 is on record as 96.6%; with EPHA8, 96.2%; with EPHB1, 99.9%; with EPHB2 it was 88%; with EPHB3, 9%; in the assay on EPHB4, 91.6%. Besides, the “%Inh” value is recorded as 92.8% in the assay on EPHB6, 92.1% in the assay with ERBB2, 3% in the assay on ERBB3 and 98.2% in the assay on ERBB4.

Turning to `Cc1ccc(CC(=O)N2CCc3cc(-c4cn(C)c5ncnc(N)c45)ccc32)cc1` [GSK2634758], the “%Inh” value with EPHA7 is 4%; in the assay with EPHA8 it was 13%; with EPHB1 it was 7%; in the assay on EPHB2 it was 0%; in the assay on EPHB3, 0%; in the assay with EPHB4, 10%. Besides, the “%Inh” value in the assay with EPHB6 came to 53%; in the assay with ERBB2, 0%; in the assay with ERBB3 it was 10%; in the assay on ERBB4, 18%.

As for `c1ccc(Oc2ccc(Nc3ccnc4ccc(-c5ccccn5)cc34)cc2)cc1` [GW407034], the “%Inh” value in the assay on EPHA7 amounted to 0%; in the assay with EPHA8, 14%; with EPHB1 it was 0%; in the assay with EPHB2, 5%; in the assay on EPHB3, 1%; in the assay with EPHB4 it was 13%. For the same compound, the “%Inh” value was 49% in the assay with EPHB6, 90.3% in the assay on ERBB2, 89% in the assay with ERBB3 and 88% in the assay with ERBB4.

Consider `CN(c1ccc2c(c1)nc(NCc1ccc(F)cc1)n2C)c1ccnc(Nc2ccc(CS(C)(=O)=O)cc2)n1.Cl` [GW813244], for which the “%Inh” value is given as 0% in the assay with EPHA7; 49% with EPHA8; 9% in the assay on EPHB1; 23% with EPHB2; 5% with EPHB3; 0% with EPHB4. In addition, the “%Inh” value in the assay on EPHB6 came to 78%; in the assay on ERBB2 it was 17%; with ERBB3, 0%; with ERBB4, 19%.

`COc1cc(Nc2nccc(N3CCC(NC(=O)c4cccc(C#N)c4)C3)n2)cc(OC)c1OC` (centres unmarked) [GSK1379751]: the “%Inh” value in the assay on EPHA7 is on record as 0%; with EPHA8 it was 0%; with EPHB1 it was 4%; in the assay with EPHB2, 0%; with EPHB3 it was 8%; in the assay with EPHB4, 19%. For the same compound, the “%Inh” value in the assay with EPHB6 is on record as 86%; with ERBB2 it was 41%; in the assay on ERBB3, 16%; in the assay with ERBB4, 31%.
